# Test results reported in PubChem BioAssay.
# Calls of active or inactive are those of the source.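 How the source made its calls, unless noted: active means normalized viability below 100% at a tested concentration; inactive means the rest.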
# What was measured:
# [1] = sensitizers of A549 cells to miR-34 induction, primary screen, imaging, A549 dox-inducible miR-34, nuclei and caspase counts (AID 1347080;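 active means compounds whose cell count with miR-34 switched on is under 0.7 times the count with it off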); details: A549 miR-34 inducible, Hoechst nuclei count, 48 h
# [2] = survival rescue of mitochondrial mutant cells in low glucose, primary screen, MELAS cybrids, Rieske KO mouse fibroblasts, CellTiter-Glo (AID 1508586;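 active means mean z-score across replicates of 1.96 or higher in either the MELAS or the Rieske mutant cell line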;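 further: z relative to plate mean and SD of compound and empty wells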)
# [3] = ovarian cancer cell viability with rucaparib, profiling panel, oncology-focused library, rucaparib conditional (AID 1508598); details: patient-derived ovarian cancer cells, CellTiter-Glo viability, 144 h, stronger effect = lower value
# [4] = stronger effect = lower value, cell number ratio, induced over uninduced
# [5] = measured here: relative caspase fold change +Dox/-Dox
# [6] = measured here: total cells with miR-34 induction, stronger effect = lower value
# [7] = measured here: total cells without miR-34 induction
# [8] = MELAS cybrid survival, CellTiter-Glo 48 h, stronger effect = higher value
# [9] = Rieske KO mouse fibroblast survival, CellTiter-Glo 72 h
# [10] = at 0.000305 µM, OCI-C5x cells, with rucaparib 10 µM, 100% = cells with rucaparib alone
# [11] = at 0.000305 µM, OCI-C5x cells, without rucaparib
# [12] = at 0.000305 µM, OCI-P5x cells, with rucaparib 20 µM, 100% = cells with rucaparib alone
# [13] = at 0.000305 µM, OCI-P5x cells, without rucaparib
# [14] = at 0.00122 µM, OCI-C5x cells, with rucaparib 10 µM, 100% = cells with rucaparib alone
# [15] = at 0.00122 µM, OCI-C5x cells, without rucaparib
# [16] = at 0.00122 µM, OCI-P5x cells, with rucaparib 20 µM, 100% = cells with rucaparib alone
# [17] = at 0.00122 µM, OCI-P5x cells, without rucaparib
# [18] = at 0.00488 µM, OCI-C5x cells, with rucaparib 10 µM, 100% = cells with rucaparib alone
# [19] = at 0.00488 µM, OCI-C5x cells, without rucaparib
# [20] = at 0.00488 µM, OCI-P5x cells, with rucaparib 20 µM, 100% = cells with rucaparib alone
# [21] = at 0.00488 µM, OCI-P5x cells, without rucaparib
# [22] = at 0.0195 µM, OCI-C5x cells, with rucaparib 10 µM, 100% = cells with rucaparib alone
# [23] = at 0.0195 µM, OCI-C5x cells, without rucaparib
# [24] = at 0.0195 µM, OCI-P5x cells, with rucaparib 20 µM, 100% = cells with rucaparib alone
# [25] = at 0.0195 µM, OCI-P5x cells, without rucaparib
# [26] = at 0.0781 µM, OCI-C5x cells, with rucaparib 10 µM, 100% = cells with rucaparib alone
# [27] = at 0.0781 µM, OCI-C5x cells, without rucaparib
# [28] = at 0.0781 µM, OCI-P5x cells, with rucaparib 20 µM, 100% = cells with rucaparib alone
# [29] = at 0.0781 µM, OCI-P5x cells, without rucaparib
# [30] = at 0.313 µM, OCI-C5x cells, with rucaparib 10 µM, 100% = cells with rucaparib alone
# [31] = at 0.313 µM, OCI-C5x cells, without rucaparib
# [32] = at 0.313 µM, OCI-P5x cells, with rucaparib 20 µM, 100% = cells with rucaparib alone
# [33] = at 0.313 µM, OCI-P5x cells, without rucaparib
# [34] = at 1.25 µM, OCI-C5x cells, with rucaparib 10 µM, 100% = cells with rucaparib alone
# [35] = at 1.25 µM, OCI-C5x cells, without rucaparib
# [36] = at 1.25 µM, OCI-P5x cells, with rucaparib 20 µM, 100% = cells with rucaparib alone
# [37] = at 1.25 µM, OCI-P5x cells, without rucaparib
# [38] = at 5 µM, OCI-C5x cells, with rucaparib 10 µM, 100% = cells with rucaparib alone
# [39] = at 5 µM, OCI-C5x cells, without rucaparib
# [40] = at 5 µM, OCI-P5x cells, with rucaparib 20 µM, 100% = cells with rucaparib alone
# [41] = at 5 µM, OCI-P5x cells, without rucaparib
smiles,measurement,setting,value
C[C@]12CCC(=O)C=C1CC[C@@H]1[C@H]2C(O)C[C@@]2(C)[C@H]1CC[C@@]2(O)C(=O)CO (some centres not stated),fold change,[1]; [4],0.923 (inactive)
same,fold change,[1]; [5],0.886
same,cell count,[1]; [6],5230
same,cell count,[1]; [7],5670
same,z-score,[2]; [8],-0.31 (inactive)
same,z-score,[2]; [9],-0.201
C[C@]12C=CC(=O)C=C1CC[C@@H]1[C@H]2C(=O)C[C@@]2(C)[C@H]1CC[C@@]2(O)C(=O)CO,fold change,[1]; [4],0.899 (inactive)
same,fold change,[1]; [5],0.898
same,cell count,[1]; [6],7790
same,cell count,[1]; [7],8660
same,z-score,[2]; [8],-0.304 (inactive)
same,z-score,[2]; [9],-0.016
same,viability,[3]; [10],112% (inactive)
same,viability,[3]; [11],111% (inactive)
same,viability,[3]; [12],93.3% (active)
same,viability,[3]; [13],93.5% (active)
same,viability,[3]; [14],111% (inactive)
same,viability,[3]; [15],107% (inactive)
same,viability,[3]; [16],95.9% (active)
same,viability,[3]; [17],93.2% (active)
same,viability,[3]; [18],107% (inactive)
same,viability,[3]; [19],102% (inactive)
same,viability,[3]; [20],91% (active)
same,viability,[3]; [21],90.1% (active)
same,viability,[3]; [22],110% (inactive)
same,viability,[3]; [23],102% (inactive)
same,viability,[3]; [24],88.4% (active)
same,viability,[3]; [25],84.5% (active)
same,viability,[3]; [26],109% (inactive)
same,viability,[3]; [27],101% (inactive)
same,viability,[3]; [28],85% (active)
same,viability,[3]; [29],88.3% (active)
same,viability,[3]; [30],120% (inactive)
same,viability,[3]; [31],94.4% (active)
same,viability,[3]; [32],85.2% (active)
same,viability,[3]; [33],78.8% (active)
same,viability,[3]; [34],111% (inactive)
same,viability,[3]; [35],97.7% (active)
same,viability,[3]; [36],85.8% (active)
same,viability,[3]; [37],76.5% (active)
same,viability,[3]; [38],115% (inactive)
same,viability,[3]; [39],98.1% (active)
same,viability,[3]; [40],75.2% (active)
same,viability,[3]; [41],77.4% (active)
CCNC(=O)c1noc(-c2cc(Cl)c(O)cc2O)c1-c1ccc(OC)cc1,fold change,[1]; [4],0.987 (inactive)
same,fold change,[1]; [5],0.496
same,cell count,[1]; [6],2390
same,cell count,[1]; [7],2420
same,z-score,[2]; [8],2.58 (active)
same,z-score,[2]; [9],-1.9
same,viability,[3]; [10],129% (inactive)
same,viability,[3]; [11],113% (inactive)
same,viability,[3]; [12],105% (inactive)
same,viability,[3]; [13],98% (active)
same,viability,[3]; [14],120% (inactive)
same,viability,[3]; [15],120% (inactive)
same,viability,[3]; [16],101% (inactive)
same,viability,[3]; [17],102% (inactive)
same,viability,[3]; [18],138% (inactive)
same,viability,[3]; [19],120% (inactive)
same,viability,[3]; [20],100% (inactive)
same,viability,[3]; [21],101% (inactive)
same,viability,[3]; [22],181% (inactive)
same,viability,[3]; [23],140% (inactive)
same,viability,[3]; [24],33.1% (active)
same,viability,[3]; [25],82.6% (active)
same,viability,[3]; [26],73.6% (active)
same,viability,[3]; [27],39.7% (active)
same,viability,[3]; [28],17.1% (active)
same,viability,[3]; [29],9.14% (active)
same,viability,[3]; [30],39% (active)
same,viability,[3]; [31],22.6% (active)
same,viability,[3]; [32],12% (active)
same,viability,[3]; [33],7.17% (active)
same,viability,[3]; [34],9.37% (active)
same,viability,[3]; [35],6.36% (active)
same,viability,[3]; [36],4.69% (active)
same,viability,[3]; [37],4.76% (active)
same,viability,[3]; [38],8.73% (active)
same,viability,[3]; [39],6.88% (active)
same,viability,[3]; [40],4.38% (active)
same,viability,[3]; [41],3.37% (active)
